The text below walks through data of PubChem BioAssay (EPA / NIEHS).

Read-out in assay [1]: Protein phosphatase 2A (PPP2R4), PTPA (gene 5524)
The assay can be described thus: LTEA_HepaRG_PPP2R4: Life Technologies and Expression Analysis (LTEA) Assay for Protein phosphatase 2A (PPP2R4) using HepaRG (AID 2283522). The following applies: mRNA level, 48 h; actives raise or lower the signal. The gist of the method: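 HepaRG, 48 h exposure, 8-pt half-log series from 100 uM, 0.5% DMSO vehicle, duplicates. Readout: PPP2R4 mRNA, Fluidigm qRT-PCR, housekeeping-normalized. Bidirectional curve fit vs DMSO baseline.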

Read-out in assay [2]: Phosphatase and tensin (PTEN), PTEN (gene 5728)
Kind of assay: LTEA_HepaRG_PTEN: Life Technologies and Expression Analysis (LTEA) Assay for Phosphatase and tensin (PTEN) using HepaRG (AID 2283523). Conditions: mRNA level, 48 h; actives raise or lower the signal. The method, boiled down: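 Expression of PTEN is quantified in the human liver line HepaRG following two days of dosing (top concentration 100 uM, half-log dilutions, 0.5% DMSO). Values derive from bidirectional curve fitting relative to DMSO controls.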

Read-out in assay [3]: solute carrier (SLC22A1), SLC22A1 (gene 6580)
The assay can be described thus: LTEA_HepaRG_SLC22A1: Life Technologies and Expression Analysis (LTEA) Assay for solute carrier (SLC22A1) using HepaRG (AID 2283524).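 On AC50: differentiated human HepaRG liver cells in serum-free induction medium.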 The following applies: mRNA level, 48 h; actives raise or lower the signal. The method, boiled down:
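Transcript induction or suppression of SLC22A1 in human HepaRG cultures is scored after 48 h chemical treatment, with DMSO (0.5%) as baseline for bidirectional fitting. Concentrations span eight half-log points topping at 100 uM.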

Read-out in assay [4]: Pyruvate Dehydrogenase Kinase 4 (PDK4), PDK4 (gene 5166)
The assay can be described thus: LTEA_HepaRG_PDK4: Life Technologies and Expression Analysis (LTEA) Assay for Pyruvate Dehydrogenase Kinase 4 (PDK4) using HepaRG (AID 2283525). The following applies: mRNA level, 48 h; actives raise or lower the signal. The method, boiled down: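 Eight-point, half-log concentration series (max 100 uM, 0.5% DMSO) applied to differentiated HepaRG cells for 48 h in duplicate. Endpoint: PDK4 mRNA induction or repression by qRT-PCR against DMSO baseline.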

Read-out in assay [5]: NAD(P)H dehydrogenase [quinone] 1 (NQO1), NQO1 (gene 1728)
The assay can be described thus: LTEA_HepaRG_NQO1: Life Technologies and Expression Analysis (LTEA) Assay for NAD(P)H dehydrogenase [quinone] 1 (NQO1) using HepaRG (AID 2283526). The following applies: mRNA level, 48 h; actives raise or lower the signal. The method, boiled down: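 qRT-PCR read-out (Fluidigm TaqMan), normalized to three housekeeping genes, after 48 h chemical exposure of HepaRG cells. Concentrations: eight points, top 100 uM, half-log steps, 0.5% DMSO vehicle. Gain or loss of signal fitted relative to DMSO.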

Read-out in assay [6]: Nuclear factor erythroid 2-related factor 2 (Homo sapiens) (UniProt Q16236)
The assay can be described thus: LTEA_HepaRG_NFE2L2: Life Technologies and Expression Analysis (LTEA) Assay for Nuclear factor erythroid 2-related factor 2 (NFE2L2) Transcription Factor using HepaRG (AID 2283527).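 Further: TaqMan qRT-PCR transcript level normalised to ACTB GAPDH and POLR2A housekeeping genes.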 The following applies: mRNA level, 48 h; actives raise or lower the signal. The method, boiled down: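 Human liver HepaRG line treated in duplicate for 48 h with an eight-point series topping at 100 uM. Gene expression of NFE2L2 by qRT-PCR, bidirectionally fitted against the vehicle control.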

Read-out in assay [7]: succinate dehydrogenase complex iron sulfur subunit B (SDHB), SDHB (gene 6390)
The assay can be described thus: LTEA_HepaRG_SDHB: Life Technologies and Expression Analysis (LTEA) Assay for succinate dehydrogenase complex iron sulfur subunit B (SDHB) using HepaRG (AID 2283528). Conditions: mRNA level, 48 h; actives raise or lower the signal. The method, boiled down: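 HepaRG, 48 h exposure, 8-pt half-log series from 100 uM in 0.5% DMSO, duplicates. Readout: SDHB mRNA by Fluidigm qRT-PCR vs housekeeping genes; bidirectional fit relative to DMSO.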

Read-out in assay [8]: Signal transducer and activator of transcription 3 (Homo sapiens) (UniProt P40763)
The assay can be described thus: LTEA_HepaRG_STAT3: Life Technologies and Expression Analysis (LTEA) Assay for Signal transducer and activator of transcription (STAT3) using HepaRG (AID 2283529). The following applies: mRNA level, 48 h; actives raise or lower the signal. The method, boiled down: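 In this transcriptional endpoint, HepaRG cultures receive test chemicals at up to 100 uM for 48 h, tested in duplicate. STAT3 mRNA is normalized to ACTB, GAPDH and POLR2A.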

Read-out in assay [9]: solute carrier (SLCO1B1), SLCO1B1 (gene 10599)
The assay can be described thus: LTEA_HepaRG_SLCO1B1: Life Technologies and Expression Analysis (LTEA) Assay for solute carrier (SLCO1B1) using HepaRG (AID 2283530). Conditions: mRNA level, 48 h; actives raise or lower the signal. The gist of the method:
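SLCO1B1 transcript levels were quantified by TaqMan qRT-PCR using three housekeeping genes for normalization. This followed 48 h chemical exposure (100 uM top, half-log, 8 points, 0.5% DMSO) of HepaRG liver cells, with gain or loss fitted relative to DMSO.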

Read-out in assay [10]: sulfotransferase 2A1 (SULT2A1), SULT2A1 (gene 6822)
The assay can be described thus: LTEA_HepaRG_SULT2A1: Life Technologies and Expression Analysis (LTEA) Assay for sulfotransferase 2A1 (SULT2A1) using HepaRG (AID 2283531). The following applies: mRNA level, 48 h; actives raise or lower the signal. The method, boiled down: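 Expression change of SULT2A1, by qRT-PCR with three housekeeping-gene normalization, was scored bidirectionally versus DMSO. Cells: differentiated HepaRG, dosed in duplicate for 48 h across 8 points, highest 100 µM, half-log dilution, 0.5% DMSO.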

Read-out in assay [11]: Transforming Growth Factor (TGFA), TGFA (gene 7039)
Kind of assay: LTEA_HepaRG_TGFA: Life Technologies and Expression Analysis (LTEA) Assay for Transforming Growth Factor (TGFA) using HepaRG (AID 2283532). The following applies: mRNA level, 48 h; actives raise or lower the signal. The gist of the method:
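Gene expression of TGFA was quantified by qRT-PCR after human HepaRG cells were treated for 48 h with test chemicals (eight concentrations, highest 100 uM, 0.5% DMSO). Activity in either direction was fitted relative to DMSO.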

Read-out in assay [12]: Transforming Growth Factor (TGFB1), TGFB1 (gene 7040)
Kind of assay: LTEA_HepaRG_TGFB1: Life Technologies and Expression Analysis (LTEA) Assay for Transforming Growth Factor (TGFB1) Transporter using HepaRG (AID 2283533). The following applies: mRNA level, 48 h; actives raise or lower the signal. The method, boiled down:
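TGFB1 transcript measured by qRT-PCR with normalisation to three housekeeping genes (ACTB, GAPDH, POLR2A); human HepaRG line treated in duplicate for 48 hr with an 8-point series topping at 100 uM, 0.5% DMSO vehicle, bidirectionally fitted.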

Read-out in a further assay: TIMP1, TIMP1 (gene 7076)
Kind of assay: LTEA_HepaRG_TIMP1: Life Technologies and Expression Analysis (LTEA) Assay for TIMP1 using HepaRG (AID 2283534). The following applies: mRNA level, 48 h; actives raise or lower the signal. The gist of the method:
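Bidirectional change in TIMP1 transcript versus 0.5% DMSO, measured by TaqMan qRT-PCR with three housekeeping genes for normalization. HepaRG human liver cells dosed 48 h in duplicate, top concentration 100 uM with half-log dilutions.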

Read-out in assay [13]: Tumor necrosis factor receptor 1 (TNFRSF1A), TNFRSF1A (gene 7132)
The assay can be described thus: LTEA_HepaRG_TNFRSF1A: Life Technologies and Expression Analysis (LTEA) Assay for Tumor necrosis factor receptor 1 (TNFRSF1A) using HepaRG (AID 2283535). The following applies: mRNA level, 48 h; actives raise or lower the signal. The method, boiled down: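 mRNA measured by qRT-PCR (TaqMan, Fluidigm arrays) against ACTB/GAPDH/POLR2A housekeepers after 48 h chemical exposure of HepaRG cells. Top concentration 100 uM, half-log 8-point series, duplicates; vehicle 0.5% DMSO, both fit directions.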

Read-out in assay [14]: Thyroid Hormone Responsive (THRSP), THRSP (gene 7069)
Kind of assay: LTEA_HepaRG_THRSP: Life Technologies and Expression Analysis (LTEA) Assay for Thyroid Hormone Responsive (THRSP) using HepaRG (AID 2283536). The following applies: mRNA level, 48 h; actives raise or lower the signal. The gist of the method: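 Cell model: human HepaRG, approx. 100,000 cells/well, 0.5% DMSO vehicle. Exposure lasts 48 h; phenobarbital 1 mM serves as induction positive control. Gene expression is measured by qRT-PCR against three endogenous control genes.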

Read-out in assay [15]: Cellular tumor antigen p53 (Homo sapiens) (UniProt P04637)
Kind of assay: LTEA_HepaRG_TP53: Life Technologies and Expression Analysis (LTEA) Assay for Tumor Protein P53 (TP53) using HepaRG (AID 2283537). Conditions: mRNA level, 48 h; actives raise or lower the signal. The method, boiled down:
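HepaRG, 48 h exposure, top 100 uM, half-log 8-point, 0.5% DMSO vehicle, duplicates. Read: TP53 mRNA by TaqMan qRT-PCR, normalised to ACTB/GAPDH/POLR2A; bidirectional fit vs DMSO.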

Read-out in assay [16]: UDP glucuronosyltransferase (UGT1A1), UGT1A1 (gene 54658)
The assay can be described thus: LTEA_HepaRG_UGT1A1: Life Technologies and Expression Analysis (LTEA) Assay for UDP glucuronosyltransferase (UGT1A1) using HepaRG (AID 2283538). Conditions: mRNA level, 48 h; actives raise or lower the signal. The method, boiled down: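 HepaRG, 48 h chemical exposure (top 100 uM, half-log 8-pt, 0.5% DMSO vehicle), duplicate wells; qRT-PCR (TaqMan, Fluidigm array) for UGT1A1 mRNA, housekeeping-normalized; bidirectional curve fit vs DMSO baseline.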

Read-out in assay [17]: UDP glucuronosyltransferase (UGT1A6), UGT1A6 (gene 54578)
Kind of assay: LTEA_HepaRG_UGT1A6: Life Technologies and Expression Analysis (LTEA) Assay for UDP glucuronosyltransferase (UGT1A6) using HepaRG (AID 2283539). Conditions: mRNA level, 48 h; actives raise or lower the signal. The method, boiled down: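 Expression was quantified by TaqMan qRT-PCR on Fluidigm arrays with ACTB/GAPDH/POLR2A normalization and bidirectional fitting against 0.5% DMSO. HepaRG cells (~100,000/well) were treated in duplicate for 48 h at eight half-log concentrations up to 100 uM in serum-free induction medium.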

Read-out in assay [18]: X-box binding protein 1 (XBP1), XBP1 (gene 7494)
The assay can be described thus: LTEA_HepaRG_XBP1: Life Technologies and Expression Analysis (LTEA) Assay for X-box binding protein 1 (XBP1) using HepaRG (AID 2283540). The following applies: mRNA level, 48 h; actives raise or lower the signal. The method, boiled down: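 XBP1 transcript by qRT-PCR (housekeeping-normalized: ACTB, GAPDH, POLR2A) after 48 h chemical treatment of HepaRG cells, 8-point half-log series topping at 100 uM, vehicle 0.5% DMSO. Gain and loss of signal fitted relative to DMSO.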

The nature of assay [19]: LTEA_HepaRG_LDH_cytotoxicity: Cytotoxicity Assessment in the Life Technologies and Expression Analysis (LTEA) Assay (AID 2283563; active means hit-call score of the fitted dose curve at least 0.9, where 1 is the maximum). The gist of the method:
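LDH release into culture medium read after 48 h chemical treatment of HepaRG cells. Duplicate wells, eight-point half-log series topping at 100 uM, 0.5% DMSO vehicle and baseline.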

Each structure is given as a SMILES string. The source made the active and inactive calls. How the source made its calls, unless noted: active means hit-call score of the fitted dose curve at least 0.9, where 1 is the maximum; inactive means score below 0.9.

Sequence of Nuclear factor erythroid 2-related factor 2 (Homo sapiens) (Q16236 whole entry, looked up): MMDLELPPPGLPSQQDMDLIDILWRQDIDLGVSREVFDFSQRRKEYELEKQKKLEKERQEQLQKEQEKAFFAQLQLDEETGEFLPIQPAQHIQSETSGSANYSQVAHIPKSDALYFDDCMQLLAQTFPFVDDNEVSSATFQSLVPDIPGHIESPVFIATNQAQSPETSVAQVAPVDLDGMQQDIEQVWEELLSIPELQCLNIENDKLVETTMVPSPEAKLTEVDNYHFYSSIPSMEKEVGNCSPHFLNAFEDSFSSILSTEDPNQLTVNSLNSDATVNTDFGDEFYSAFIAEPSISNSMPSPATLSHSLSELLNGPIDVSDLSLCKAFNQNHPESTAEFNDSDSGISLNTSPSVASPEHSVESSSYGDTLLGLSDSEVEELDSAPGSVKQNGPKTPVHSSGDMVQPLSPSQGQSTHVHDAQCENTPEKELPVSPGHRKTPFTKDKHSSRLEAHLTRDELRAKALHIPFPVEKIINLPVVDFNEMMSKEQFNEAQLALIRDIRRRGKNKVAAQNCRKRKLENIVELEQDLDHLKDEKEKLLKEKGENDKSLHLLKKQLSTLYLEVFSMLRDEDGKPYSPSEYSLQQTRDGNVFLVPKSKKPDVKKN
Sequence of Signal transducer and activator of transcription 3 (Homo sapiens) (P40763 whole entry, looked up): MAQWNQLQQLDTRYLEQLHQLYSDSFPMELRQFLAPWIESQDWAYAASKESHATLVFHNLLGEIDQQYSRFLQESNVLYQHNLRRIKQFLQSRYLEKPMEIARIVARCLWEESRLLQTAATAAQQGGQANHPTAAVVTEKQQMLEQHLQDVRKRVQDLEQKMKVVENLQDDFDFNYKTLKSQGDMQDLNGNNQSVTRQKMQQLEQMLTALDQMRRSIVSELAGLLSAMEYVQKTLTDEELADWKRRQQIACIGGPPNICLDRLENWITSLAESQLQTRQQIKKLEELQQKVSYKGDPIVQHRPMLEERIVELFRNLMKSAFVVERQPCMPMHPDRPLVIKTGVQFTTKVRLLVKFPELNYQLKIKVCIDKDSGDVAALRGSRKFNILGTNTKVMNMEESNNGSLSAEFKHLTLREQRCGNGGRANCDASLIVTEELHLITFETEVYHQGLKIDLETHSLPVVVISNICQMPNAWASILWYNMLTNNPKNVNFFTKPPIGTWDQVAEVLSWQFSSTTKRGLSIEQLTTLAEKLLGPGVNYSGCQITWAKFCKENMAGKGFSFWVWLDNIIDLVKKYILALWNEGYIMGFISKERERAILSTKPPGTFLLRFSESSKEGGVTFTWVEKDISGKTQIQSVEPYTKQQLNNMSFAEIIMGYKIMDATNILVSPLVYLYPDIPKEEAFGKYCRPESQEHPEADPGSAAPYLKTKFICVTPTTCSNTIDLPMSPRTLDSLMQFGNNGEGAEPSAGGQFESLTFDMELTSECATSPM
Sequence of Cellular tumor antigen p53 (Homo sapiens) (P04637 whole entry, looked up): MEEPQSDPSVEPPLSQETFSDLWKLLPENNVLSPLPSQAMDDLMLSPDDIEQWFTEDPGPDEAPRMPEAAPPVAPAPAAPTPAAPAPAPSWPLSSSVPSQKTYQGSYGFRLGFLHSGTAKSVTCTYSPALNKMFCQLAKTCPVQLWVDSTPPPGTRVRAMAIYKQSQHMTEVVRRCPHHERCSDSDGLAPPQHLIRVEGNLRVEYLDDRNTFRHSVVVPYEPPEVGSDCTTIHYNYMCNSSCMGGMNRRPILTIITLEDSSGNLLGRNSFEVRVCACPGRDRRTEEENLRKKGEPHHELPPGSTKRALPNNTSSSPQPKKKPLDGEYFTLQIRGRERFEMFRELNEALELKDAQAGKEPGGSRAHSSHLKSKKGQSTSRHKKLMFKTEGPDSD

As to `COc1cc(OC)nc(Sc2cccc(Cl)c2C(=O)O)n1`, the compound was classed as inactive in assay [1], in assay [2], in [3], in [4], in assay [5] and in [6]. The call in [7], in [8], in assay [9], in [10], in [11] and in assay [12] was inactive. For the same compound, the outcome is “inactive” with TIMP1, TIMP1 (gene 7076); “inactive” in assay [13]; “inactive” in assay [14]; “inactive” in [15]; “inactive” in assay [16]; “inactive” in [17]. Also, the compound was classed as inactive in assay [18] and in assay [19].

As for `C[N+]1(C)CCCCC1`, the compound was classed as inactive in [1], in assay [2], in [3], in [4], in assay [5] and in [6]. The outcome in assay [7], in assay [8], in [9], in assay [10], in assay [11] and in assay [12] was inactive. Also, the outcome was “inactive” with TIMP1, TIMP1 (gene 7076); “inactive” in [13]; “inactive” in assay [14]; “inactive” in assay [16]; “inactive” in assay [17]; “inactive” in assay [18]. The call in assay [19] was inactive.

Turning to `CON=C(C(=O)OC)c1ccccc1CON=C(C)c1cccc(C(F)(F)F)c1`, the call in assay [1], in [2], in [4], in assay [5], in assay [6] and in assay [7] was inactive. Further, the outcome in assay [8] was “inactive”; in [9] it was “inactive”; in [10], “inactive”; in assay [11] it was “inactive”; in [12] it was “inactive”; in the assay with TIMP1, TIMP1 (gene 7076), “inactive”. Further, the call in [13], in assay [15], in [17], in [18] and in assay [19] was inactive. The AC50 – broadly, the concentration at which the activity in the assay is half-maximal – is 50 µM (active) in assay [3], 50 µM (active) in assay [14] and 6.06 µM (active) in assay [16].
